Eight compounds from ChEMBL document CHEMBL1961873, “Compounds: GSK PKIS; Assays: Nanosyn kinase panel” (2012) can be followed below.

Molecules are shown by their SMILES.

Assay [1] deals with T1, Ephrin type-B receptor 2 (Homo sapiens) (UniProt P29323).
T1 sequence (whole entry): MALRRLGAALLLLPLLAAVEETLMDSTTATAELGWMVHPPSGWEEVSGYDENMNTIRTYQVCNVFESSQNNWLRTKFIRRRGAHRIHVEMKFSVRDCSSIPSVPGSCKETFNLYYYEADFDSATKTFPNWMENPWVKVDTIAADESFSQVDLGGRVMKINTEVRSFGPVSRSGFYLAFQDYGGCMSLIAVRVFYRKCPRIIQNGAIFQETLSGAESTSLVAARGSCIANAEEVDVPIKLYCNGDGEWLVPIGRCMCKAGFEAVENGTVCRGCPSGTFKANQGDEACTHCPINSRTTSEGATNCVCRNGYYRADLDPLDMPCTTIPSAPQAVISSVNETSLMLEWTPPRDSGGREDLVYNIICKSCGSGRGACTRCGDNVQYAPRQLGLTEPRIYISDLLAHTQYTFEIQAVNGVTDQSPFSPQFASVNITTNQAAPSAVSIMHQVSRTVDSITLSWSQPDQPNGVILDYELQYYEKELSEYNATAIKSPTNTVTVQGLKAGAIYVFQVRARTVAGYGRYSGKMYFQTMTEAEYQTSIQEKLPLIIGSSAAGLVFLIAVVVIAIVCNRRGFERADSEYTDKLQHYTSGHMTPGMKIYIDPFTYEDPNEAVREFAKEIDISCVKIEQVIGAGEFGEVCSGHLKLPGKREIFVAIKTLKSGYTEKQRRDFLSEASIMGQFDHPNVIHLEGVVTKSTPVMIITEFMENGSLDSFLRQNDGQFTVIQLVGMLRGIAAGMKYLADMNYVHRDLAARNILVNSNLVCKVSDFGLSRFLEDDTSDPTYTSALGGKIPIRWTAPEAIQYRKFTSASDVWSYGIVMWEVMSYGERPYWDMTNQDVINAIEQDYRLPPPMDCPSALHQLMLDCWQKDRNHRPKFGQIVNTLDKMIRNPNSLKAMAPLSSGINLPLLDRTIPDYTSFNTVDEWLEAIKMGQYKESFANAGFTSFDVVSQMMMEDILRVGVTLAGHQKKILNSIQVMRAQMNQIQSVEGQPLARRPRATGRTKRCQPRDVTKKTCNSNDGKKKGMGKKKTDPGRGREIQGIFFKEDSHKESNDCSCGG
As to conditions: at 1 µM.

Assay [2] deals with T2, Ephrin type-B receptor 3 (Homo sapiens) (UniProt P54753).
T2 sequence (whole entry): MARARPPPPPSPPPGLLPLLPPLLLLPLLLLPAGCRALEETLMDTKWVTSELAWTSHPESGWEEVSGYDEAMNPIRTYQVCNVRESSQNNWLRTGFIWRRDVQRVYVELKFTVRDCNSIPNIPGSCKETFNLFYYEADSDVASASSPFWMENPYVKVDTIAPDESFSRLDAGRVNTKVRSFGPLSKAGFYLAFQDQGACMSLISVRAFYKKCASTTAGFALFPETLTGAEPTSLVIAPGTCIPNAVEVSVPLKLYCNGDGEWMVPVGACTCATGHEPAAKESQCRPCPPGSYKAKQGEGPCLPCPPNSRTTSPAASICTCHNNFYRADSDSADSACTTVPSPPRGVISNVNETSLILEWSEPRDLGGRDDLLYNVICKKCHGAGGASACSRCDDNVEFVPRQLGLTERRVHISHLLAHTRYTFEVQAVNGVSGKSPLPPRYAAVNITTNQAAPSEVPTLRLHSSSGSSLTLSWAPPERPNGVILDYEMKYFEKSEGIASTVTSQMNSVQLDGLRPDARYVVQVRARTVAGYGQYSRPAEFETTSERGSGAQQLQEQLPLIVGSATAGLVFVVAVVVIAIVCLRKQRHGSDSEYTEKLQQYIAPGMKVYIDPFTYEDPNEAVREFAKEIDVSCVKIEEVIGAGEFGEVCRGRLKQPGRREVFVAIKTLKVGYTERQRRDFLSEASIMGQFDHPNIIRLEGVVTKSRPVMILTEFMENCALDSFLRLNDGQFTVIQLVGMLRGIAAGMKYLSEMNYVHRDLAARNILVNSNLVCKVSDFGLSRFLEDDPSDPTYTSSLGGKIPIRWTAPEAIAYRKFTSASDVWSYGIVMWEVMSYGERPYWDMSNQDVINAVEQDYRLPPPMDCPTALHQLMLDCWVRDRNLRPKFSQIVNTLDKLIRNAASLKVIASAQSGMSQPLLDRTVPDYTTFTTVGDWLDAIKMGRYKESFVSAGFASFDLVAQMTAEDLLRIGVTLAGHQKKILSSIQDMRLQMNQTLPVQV
As to conditions: at 0.1 µM.

Assay [3] has as its target T2, Ephrin type-B receptor 3 (Homo sapiens). The following applies: at 1 µM.
The target in assay [4] is T3, Ephrin type-B receptor 4 (Homo sapiens) (UniProt P54760).
T3 sequence (whole entry): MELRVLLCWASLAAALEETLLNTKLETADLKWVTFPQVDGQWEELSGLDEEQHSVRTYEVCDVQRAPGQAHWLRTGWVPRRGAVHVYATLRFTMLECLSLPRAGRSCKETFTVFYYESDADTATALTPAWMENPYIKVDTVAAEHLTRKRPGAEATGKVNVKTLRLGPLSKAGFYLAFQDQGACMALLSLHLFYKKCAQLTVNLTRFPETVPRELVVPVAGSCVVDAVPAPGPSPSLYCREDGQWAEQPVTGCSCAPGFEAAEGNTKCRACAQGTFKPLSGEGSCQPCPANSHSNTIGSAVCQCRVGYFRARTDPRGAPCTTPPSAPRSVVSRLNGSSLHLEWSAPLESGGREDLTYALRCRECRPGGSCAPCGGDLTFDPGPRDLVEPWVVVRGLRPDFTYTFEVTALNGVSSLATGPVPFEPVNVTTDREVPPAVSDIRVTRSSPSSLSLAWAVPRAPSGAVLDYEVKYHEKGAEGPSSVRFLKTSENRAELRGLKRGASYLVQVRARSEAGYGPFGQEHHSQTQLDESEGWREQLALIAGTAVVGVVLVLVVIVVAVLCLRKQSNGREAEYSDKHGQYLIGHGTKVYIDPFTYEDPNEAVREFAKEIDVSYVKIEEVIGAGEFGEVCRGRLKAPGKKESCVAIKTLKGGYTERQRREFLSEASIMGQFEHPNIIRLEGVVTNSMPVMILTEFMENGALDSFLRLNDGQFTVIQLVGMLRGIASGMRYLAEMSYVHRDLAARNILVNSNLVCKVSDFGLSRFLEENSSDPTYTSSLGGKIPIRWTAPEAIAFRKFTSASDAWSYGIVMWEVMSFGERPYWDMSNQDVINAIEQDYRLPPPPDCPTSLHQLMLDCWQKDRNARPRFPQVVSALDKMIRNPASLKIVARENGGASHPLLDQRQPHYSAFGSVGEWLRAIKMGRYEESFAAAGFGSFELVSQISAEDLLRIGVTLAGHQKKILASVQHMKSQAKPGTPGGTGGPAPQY
The following applies: at 0.1 µM.

Assay [5] has as its target T3, Ephrin type-B receptor 4 (Homo sapiens). As to conditions: at 1 µM.
In assay [6] the target is Receptor tyrosine-protein kinase erbB-2 (Homo sapiens) (UniProt P04626). As to conditions: at 0.1 µM.
Receptor tyrosine-protein kinase erbB-2 (Homo sapiens), sequence (P04626 whole entry): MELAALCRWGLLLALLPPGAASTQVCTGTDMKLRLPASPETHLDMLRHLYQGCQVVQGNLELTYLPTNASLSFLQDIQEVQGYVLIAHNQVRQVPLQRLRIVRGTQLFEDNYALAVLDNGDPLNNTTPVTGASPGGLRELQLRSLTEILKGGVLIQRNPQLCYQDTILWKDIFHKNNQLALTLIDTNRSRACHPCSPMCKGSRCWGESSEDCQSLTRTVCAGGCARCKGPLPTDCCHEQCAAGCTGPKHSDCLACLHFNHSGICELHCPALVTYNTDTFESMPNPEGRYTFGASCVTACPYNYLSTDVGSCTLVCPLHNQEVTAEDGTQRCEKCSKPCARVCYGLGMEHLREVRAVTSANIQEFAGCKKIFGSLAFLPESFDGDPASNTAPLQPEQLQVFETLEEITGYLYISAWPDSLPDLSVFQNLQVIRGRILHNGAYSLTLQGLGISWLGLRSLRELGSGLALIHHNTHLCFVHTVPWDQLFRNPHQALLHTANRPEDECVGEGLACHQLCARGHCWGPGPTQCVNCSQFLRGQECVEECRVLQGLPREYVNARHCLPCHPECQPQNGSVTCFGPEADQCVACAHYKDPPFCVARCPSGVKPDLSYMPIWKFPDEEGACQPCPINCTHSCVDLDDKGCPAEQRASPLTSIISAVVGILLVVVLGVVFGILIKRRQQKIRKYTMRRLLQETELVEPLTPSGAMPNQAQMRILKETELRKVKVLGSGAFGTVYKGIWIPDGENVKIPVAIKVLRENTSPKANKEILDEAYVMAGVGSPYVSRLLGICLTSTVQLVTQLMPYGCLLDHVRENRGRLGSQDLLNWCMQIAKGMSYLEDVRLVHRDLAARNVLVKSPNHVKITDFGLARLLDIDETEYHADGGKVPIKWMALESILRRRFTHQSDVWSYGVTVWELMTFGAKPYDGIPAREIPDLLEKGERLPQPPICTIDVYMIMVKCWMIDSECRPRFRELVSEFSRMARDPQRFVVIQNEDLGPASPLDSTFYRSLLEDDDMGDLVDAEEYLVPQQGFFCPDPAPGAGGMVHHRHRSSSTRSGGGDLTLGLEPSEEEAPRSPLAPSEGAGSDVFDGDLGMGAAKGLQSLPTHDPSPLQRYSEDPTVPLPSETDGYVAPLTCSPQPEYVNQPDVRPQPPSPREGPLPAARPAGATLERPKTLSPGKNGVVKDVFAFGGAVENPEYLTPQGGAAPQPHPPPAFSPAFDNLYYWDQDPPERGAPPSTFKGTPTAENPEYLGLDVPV
For assay [7] the target is unchanged. As to conditions: at 1 µM.
The target in assay [8] is Receptor tyrosine-protein kinase erbB-4 (Homo sapiens) (UniProt Q15303). As to conditions: at 0.1 µM.
Receptor tyrosine-protein kinase erbB-4 (Homo sapiens), sequence (Q15303 whole entry): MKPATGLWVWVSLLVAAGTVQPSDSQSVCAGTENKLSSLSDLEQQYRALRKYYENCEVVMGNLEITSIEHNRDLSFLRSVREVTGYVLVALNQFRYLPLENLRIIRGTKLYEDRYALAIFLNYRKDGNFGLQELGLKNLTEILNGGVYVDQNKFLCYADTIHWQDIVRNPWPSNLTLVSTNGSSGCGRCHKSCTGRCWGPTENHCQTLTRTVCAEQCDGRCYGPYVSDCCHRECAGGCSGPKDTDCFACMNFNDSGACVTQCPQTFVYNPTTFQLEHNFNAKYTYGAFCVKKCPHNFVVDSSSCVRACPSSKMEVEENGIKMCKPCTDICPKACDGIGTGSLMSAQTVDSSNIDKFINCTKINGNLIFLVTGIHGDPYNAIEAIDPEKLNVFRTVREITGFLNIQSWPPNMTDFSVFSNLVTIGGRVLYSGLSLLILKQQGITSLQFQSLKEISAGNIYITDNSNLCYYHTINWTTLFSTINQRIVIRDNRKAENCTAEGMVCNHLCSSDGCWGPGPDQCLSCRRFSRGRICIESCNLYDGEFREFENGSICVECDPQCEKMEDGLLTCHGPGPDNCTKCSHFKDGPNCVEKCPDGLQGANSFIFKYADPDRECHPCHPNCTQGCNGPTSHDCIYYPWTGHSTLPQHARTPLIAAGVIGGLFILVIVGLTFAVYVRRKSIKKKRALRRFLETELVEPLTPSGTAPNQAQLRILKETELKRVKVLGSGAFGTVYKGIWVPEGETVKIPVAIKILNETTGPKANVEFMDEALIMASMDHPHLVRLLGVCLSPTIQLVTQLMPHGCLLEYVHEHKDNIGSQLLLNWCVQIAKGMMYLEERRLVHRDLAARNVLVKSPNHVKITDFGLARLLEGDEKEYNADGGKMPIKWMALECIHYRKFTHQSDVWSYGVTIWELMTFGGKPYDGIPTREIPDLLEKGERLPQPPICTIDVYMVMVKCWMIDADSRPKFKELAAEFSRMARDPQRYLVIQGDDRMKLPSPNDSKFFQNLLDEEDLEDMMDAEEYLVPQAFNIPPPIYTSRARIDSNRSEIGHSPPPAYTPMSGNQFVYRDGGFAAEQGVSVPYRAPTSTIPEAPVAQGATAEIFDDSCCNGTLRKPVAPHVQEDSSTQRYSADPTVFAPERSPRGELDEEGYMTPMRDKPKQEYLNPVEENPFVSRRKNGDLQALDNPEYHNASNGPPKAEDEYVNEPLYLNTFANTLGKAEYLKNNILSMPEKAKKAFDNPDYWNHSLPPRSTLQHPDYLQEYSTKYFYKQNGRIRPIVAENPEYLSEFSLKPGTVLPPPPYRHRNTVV
Assay [9] shares this target. The following applies: at 1 µM.
The target of assay [10] is Tyrosine-protein kinase Fer (Homo sapiens) (UniProt P16591). As to conditions: at 0.1 µM.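 Further: reported figures are averaged percent inhibition of FER.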
Tyrosine-protein kinase Fer (Homo sapiens), sequence (P16591 whole entry, looked up): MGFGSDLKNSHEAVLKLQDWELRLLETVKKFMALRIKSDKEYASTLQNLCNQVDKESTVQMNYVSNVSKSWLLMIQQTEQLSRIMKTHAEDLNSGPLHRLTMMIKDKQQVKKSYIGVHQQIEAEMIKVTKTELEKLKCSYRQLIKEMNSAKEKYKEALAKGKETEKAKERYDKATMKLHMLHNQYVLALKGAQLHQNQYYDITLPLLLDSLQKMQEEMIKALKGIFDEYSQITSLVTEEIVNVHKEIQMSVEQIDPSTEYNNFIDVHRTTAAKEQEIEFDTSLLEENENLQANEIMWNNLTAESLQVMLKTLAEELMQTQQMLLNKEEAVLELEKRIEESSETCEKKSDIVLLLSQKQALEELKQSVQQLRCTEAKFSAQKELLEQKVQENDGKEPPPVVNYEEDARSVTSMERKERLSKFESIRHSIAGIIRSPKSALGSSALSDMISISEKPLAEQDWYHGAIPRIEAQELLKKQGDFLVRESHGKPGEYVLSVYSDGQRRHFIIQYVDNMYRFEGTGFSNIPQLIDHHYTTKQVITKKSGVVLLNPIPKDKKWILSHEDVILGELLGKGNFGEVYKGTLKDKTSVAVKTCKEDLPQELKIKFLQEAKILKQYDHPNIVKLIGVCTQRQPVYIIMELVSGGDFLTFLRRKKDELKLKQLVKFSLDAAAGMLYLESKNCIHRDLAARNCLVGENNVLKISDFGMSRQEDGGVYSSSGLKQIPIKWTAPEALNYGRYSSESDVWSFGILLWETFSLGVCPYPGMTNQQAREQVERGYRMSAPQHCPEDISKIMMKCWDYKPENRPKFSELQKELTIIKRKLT

A word on the inhibition: it is the relative decrease from the control value, in per cent. For the compound `CCS(=O)(=O)c1ccc(OC)c(Nc2ncc(-c3cccc(OC)c3)o2)c1`, the inhibition in assay [1] was 24.3%; in assay [2], 3.22%; in assay [3], 2.36%; in assay [4], 3.32%; in assay [5], 11.9%; in assay [6], -0.52%. In addition, the inhibition in assay [7] is 0.18%; in assay [8], 10.5%; in [9], 22.1%; in [10] it was -0.2%.

Take `Cc1cc(Cl)cc2c1NC(=O)C2=NNc1ccc(S(N)(=O)=O)cc1`: the inhibition stood at 1.31% in assay [1]; 3.65% in assay [2]; 1.13% in [3]; 1.3% in assay [4]; 1.46% in [5]; 2.46% in assay [6]. The inhibition came out at 3.15% in assay [7], 6.08% in assay [8], 6.7% in [9] and 2.65% in [10].

Regarding `CCCN1CCCC(c2ccc(Nc3nc(Nc4cc(F)ccc4C(N)=O)c4cc[nH]c4n3)c(OC)c2)C1` (stereo not given), the inhibition in assay [1] was 15.8%; in [2] it was 6.2%; in [3] it was -1.82%; in assay [4], 2.18%; in [5], 4.67%; in assay [6], 2.27%. The inhibition in assay [7] stood at 3.37%; in assay [8], 36.3%; in assay [9], 75%; in assay [10], 77.5%.

As to `N#Cc1cccc(Nc2nccc(-c3cnn4ncccc34)n2)c1`, the inhibition was determined as 46.2% in assay [1]; 4.19% in [2]; 3.9% in assay [3]; 5.63% in assay [4]; 22.5% in assay [5]; 1.23% in assay [6]. In addition, the inhibition in assay [7] is 5.3%; in [8], 8.57%; in [9], 19.1%; in [10], 9.92%.

With `NS(=O)(=O)c1ccc(-c2cc3ccncc3cc2OCc2ccccc2)cc1`, the inhibition in assay [1] was 12.6%; in [2], 5.73%; in [3], 3.29%; in assay [4] it was 2.88%; in assay [5], 2.91%; in [6], 2.03%. Besides, the inhibition in [7] is 3.62%; in [8], 7.38%; in [9] it was 8.97%; in assay [10], 5.47%.

Take `NS(=O)(=O)c1cccc(-c2cc3ccncc3cc2OCc2ccccc2)c1`: the inhibition in [1] was 9.74%; in assay [2] it was 6.23%; in assay [3], 4.28%; in [4], 2.45%; in assay [5], 2.84%; in [6], 1.13%. In addition, the inhibition in [7] is -3.29%; in assay [8], 8.81%; in assay [9] it was 9.16%; in [10], 3.7%.

Take `Nc1nccc(-c2c(-c3ccc(F)cc3)ncn2CCCN2CCOCC2)n1`: the inhibition amounted to 7.41% in assay [1]; 5.73% in [2]; 3.41% in [3]; 2.19% in assay [4]; 3.04% in assay [5]; 4.07% in assay [6]. The inhibition in assay [7] was found to be 6.08%; in [8], 12.4%; in assay [9], 31.7%; in [10], 2.69%.

For `CCS(=O)(=O)c1ccc(OC)c(Nc2nccc(N(C)c3ccc4c(C)n[nH]c4c3)n2)c1`, the inhibition in assay [1] is 43.6%; in [2] it was 2.23%; in assay [3] it was 6.04%; in [4] it was 17.4%; in [5] it was 65.8%; in [6], 7.28%. The inhibition in assay [7] was determined as 13.4%; in assay [8], 18.5%; in assay [9], 60.5%; in assay [10], 2.69%.
